Test results reported in PubChem BioAssay.

Each molecule was assayed against Voltage-gated potassium channel subunit beta-2 (Rattus norvegicus) (UniProt P62483) (assay: inhibitors of rat Kvbeta2 reductase activity – biochemical, NADPH fluorescence, primary screen (AID 622;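 note: slope of raw intensity against log time taken from 70 to 1610 s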)). Conditions: recombinant KvBeta, 4-cyanobenzaldehyde reduction, at 10 µM, stronger effect = higher value;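 active = fluorescence slope higher than the sample average by over 3 SD (cut at about -0.22 in these data, passing the limit was not always enough); inactive = the rest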.
Chain of Voltage-gated potassium channel subunit beta-2 (Rattus norvegicus) (P62483 whole entry, looked up): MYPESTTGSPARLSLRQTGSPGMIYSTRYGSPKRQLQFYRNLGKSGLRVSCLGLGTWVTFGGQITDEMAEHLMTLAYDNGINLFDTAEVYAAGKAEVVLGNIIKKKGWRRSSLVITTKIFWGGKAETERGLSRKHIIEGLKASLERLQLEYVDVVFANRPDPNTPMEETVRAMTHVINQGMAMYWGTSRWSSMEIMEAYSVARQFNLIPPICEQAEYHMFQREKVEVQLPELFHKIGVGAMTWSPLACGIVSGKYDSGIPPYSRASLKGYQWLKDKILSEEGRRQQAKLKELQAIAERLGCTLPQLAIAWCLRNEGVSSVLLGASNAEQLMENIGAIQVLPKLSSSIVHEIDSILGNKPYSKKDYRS

Fluorescence slope, inactive:
O=C(CSc1nc2ccccc2s1)Nn1cnnc1 -0.439, Cc1cccc(CCNC(=O)CCc2nc(-c3ccccc3F)no2)c1 -0.415, CCOC(=O)N1CCC(NC(=O)Cn2ncc3c4ccccc4n(C)c3c2=O)CC1 -0.28, CCCn1c(-c2ccc(F)cc2)cnc1SCC(=O)O -0.622, CC1CCN(C(=O)CSc2nnc(-c3ccc(S(=O)(=O)N4CCOCC4)cc3)n2C)CC1 -0.612, Cc1cc(=O)n2nc(N3CCCC(C(=O)N4CCc5ccccc54)C3)sc2n1 (configuration not stated) -0.324, CCOC(=O)c1ccc(NC(=O)CSc2n[nH]c(-c3ccncc3)n2)cc1 -0.592, CCOC(=O)N1CCC(c2cc(=O)n3[nH]cc(C(=O)OC)c3n2)CC1 -0.541, COc1ccc(C(=O)CSc2nnc(C3CCCCC3)n2N)c(OC)c1 -0.612, Cc1ccc(C)c(NC(=O)c2ccc3c(c2)N(Cc2ccc(F)cc2)C(=O)CS3=O)c1 (configuration not stated) -0.546, CCc1[nH]c(=O)c(C#N)c2c1CCCC2 -0.495, COc1cc(C2CC(=O)NC3=C2C(=O)CC(C)(C)C3)ccc1O (configuration not stated) -0.41
